In PubChem BioAssay AID528 (NMMLSC, 2006):
Among all 24,000 compounds or so, fewer than 10 were called active. Inconclusive results (about 9%) are left out.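 Rule for the calls: active = fluorescent ligand binding to cells raised by more than 40% of the manganese-induced maximum; inconclusive = compound's own fluorescence above 85% of the ligand control signal; inactive = the rest.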 Not all results are given here.

Each compound was assayed against Integrin alpha-4 (Homo sapiens) (UniProt P13612) (assay: increased LDV-FITC ligand binding on VLA-4 – Jurkat cells, flow cytometry, primary screen (AID 528;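 note: 0% = ligand binding without compound and 100% = manganese-stimulated maximal binding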)). Settings: stronger effect = higher value, screened at 10 µM (by protocol).
Sequence of Integrin alpha-4 (Homo sapiens) (P13612 whole entry, looked up): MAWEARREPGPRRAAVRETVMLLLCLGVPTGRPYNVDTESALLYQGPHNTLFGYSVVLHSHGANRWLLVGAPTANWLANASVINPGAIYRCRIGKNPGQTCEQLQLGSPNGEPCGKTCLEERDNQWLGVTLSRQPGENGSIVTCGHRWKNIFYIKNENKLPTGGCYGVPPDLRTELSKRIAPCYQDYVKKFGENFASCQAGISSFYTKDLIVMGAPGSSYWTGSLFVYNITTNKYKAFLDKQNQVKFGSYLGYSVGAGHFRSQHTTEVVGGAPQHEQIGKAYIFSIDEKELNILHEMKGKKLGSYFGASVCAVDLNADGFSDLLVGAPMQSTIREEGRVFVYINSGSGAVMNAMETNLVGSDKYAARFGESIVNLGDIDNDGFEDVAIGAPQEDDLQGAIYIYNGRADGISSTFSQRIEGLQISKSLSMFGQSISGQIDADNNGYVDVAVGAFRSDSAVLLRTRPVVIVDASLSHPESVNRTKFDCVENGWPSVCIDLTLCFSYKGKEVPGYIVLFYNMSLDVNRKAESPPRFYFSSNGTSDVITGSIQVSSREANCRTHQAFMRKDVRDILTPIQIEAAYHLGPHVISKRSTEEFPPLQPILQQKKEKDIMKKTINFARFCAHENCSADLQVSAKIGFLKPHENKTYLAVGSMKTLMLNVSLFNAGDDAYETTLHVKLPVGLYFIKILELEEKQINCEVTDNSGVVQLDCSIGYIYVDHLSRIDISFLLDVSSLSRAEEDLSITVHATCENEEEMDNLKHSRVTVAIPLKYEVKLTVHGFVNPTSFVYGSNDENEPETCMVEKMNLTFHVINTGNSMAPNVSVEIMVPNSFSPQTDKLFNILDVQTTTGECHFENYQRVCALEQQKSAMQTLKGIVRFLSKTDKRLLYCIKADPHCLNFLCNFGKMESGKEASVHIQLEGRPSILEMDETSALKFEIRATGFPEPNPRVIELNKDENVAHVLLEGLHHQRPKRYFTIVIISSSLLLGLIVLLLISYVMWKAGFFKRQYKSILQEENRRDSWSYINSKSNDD

activation, inactive:
COC(=O)c1ccc(CN(c2ccccc2OC)S(=O)(=O)c2cccs2)o1 -2%
O=C(CCS(=O)(=O)Cc1ccccc1F)NCCCN1CCCCC1 -2%
COc1ccc(CN2C(=O)CN=C2Nc2ccc(C)cc2C)cc1 6%
COc1cccc(N2C(=O)CC(N3CCN(S(=O)(=O)c4ccccc4)CC3)C2=O)c1 (stereo not given) -2%
CN(CCCNC(=O)CN1C(=O)CC(C)(C)S(=O)(=O)c2ccccc21)C1CCCCC1 6%
Cc1ccc(NC(=O)CCNS(=O)(=O)c2ccc3c(c2)oc(=O)n3C)cc1C 9%
O=C(COC(=O)c1ccccc1C(=O)c1ccccc1)c1ccco1 2.5%
CNC(=O)Nc1cc(C(C)(C)C)no1 -2%
Cc1cc(=O)n2nc(N3CCCC(C(=O)NCCC4=CCCCC4)C3)sc2n1 (stereo not given) -3%
CC(c1cccnc1)N(CCN(C)C)C(=O)Nc1ccc(Cl)c(Cl)c1 (stereo not given) -2%
CSc1sc(C)cc1C1C(C#N)=C(N)N(c2cccnc2)C2=C1C(=O)CCC2 (stereo not given) 0%
COc1ccc(C2C3=C(OC(C)=O)c4ccccc4C3=Nc3c2c(=O)n(C)c(=O)n3C)cc1 (stereo not given) -0.5%
COCCNC(=O)CN1C(=O)CSc2ncccc21 2.7%
CC(=O)Nc1ccc(S(=O)(=O)N2CCC(N(C)CCC(C)C)CC2)cc1 4%
CCOC(=O)N1CCC(NC(=O)COc2cc(=O)n(C)c3ccccc23)CC1 -3%
O=C(O)CCN1C(=O)CC2(CCCCC2)C1=O -1%
c1cc(-c2nn[nH]n2)ccc1CN1CCCCC1 1%
O=C(O)CSCNC(=O)CC12CC3CC(CC(C3)C1)C2 13%
CCC(C)NC(=O)C1CCC(=O)N1Cc1ccc(C)cc1 (stereo not given) 4%
O=c1c(-c2ccccc2)coc2c(CN3CCOCC3)c(O)ccc12 9.5%
Cc1noc(C)c1S(=O)(=O)N(CC(=O)NCc1ccc(Cl)cc1)c1ccc2c(c1)OCO2 3%
CC(C)C(=O)Nc1c(C(=O)c2ccc(F)cc2)oc2ccccc12 -2%
O=C(CCCCn1c(=O)[nH]c2ccccc2c1=O)NCc1ccc2c(c1)OCO2 10%
CCCC(=O)NC(C)C(c1cccs1)N1CCN(c2ccccc2)CC1 (stereo not given) -2%
Cn1cccc1C1(C(F)(F)F)NCCNC1=O (stereo not given) 1%
Cc1ccccc1CSc1nnc(Cn2c(=O)sc3ccccc32)n1C 4%
Nc1nonc1C(=O)NCCc1ccccc1 6%
CCOc1ccc(-c2nnc3ccc(SC)nn23)cc1 4%
CCOc1ccc(-n2c(SC(C)C(=O)OC)nc3c(c2=O)SCC3)cc1 (stereo not given) 0%
O=C(NCc1ccco1)C1CCCN(S(=O)(=O)c2cnc[nH]2)C1 (stereo not given) -5%
O=C(Nc1nsc(-c2ccccc2)n1)c1ccncc1 4%
COc1nc(Oc2ccc(=O)n(C)n2)nc(N(C)C)n1 4%
C=CCOc1ccc(C2/C(=C(\O)c3c(C)[nH]c(C(=O)OC)c3C)C(=O)C(=O)N2CCN(C)C)cc1 (stereo not given) -6%
CCOC(=O)C1CCN(C(=O)c2oc3ccc(S(=O)(=O)N4CCCCCC4)cc3c2C)CC1 -3%
O=C(O)c1ccc(NC(=O)c2cccs2)cc1 -2.5%
CCC1Oc2ccc(Cl)cc2N(CC(=O)O)C1=O (stereo not given) 2%
CCOC(=O)CSc1nnc(NC(=O)c2cccc(S(=O)(=O)N3CCCCC3)c2)s1 0.5%
CCC(=O)c1ccc(OCC(O)CN2C(=O)NC(C)(C)C2=O)cc1 (stereo not given) -4%
Cc1ccc(-c2cc(C(F)(F)F)n3nc(C(=O)N4CCCC4)cc3n2)cc1 -1%
Cc1ccc(CNC(=O)CN2CCN(Cc3ccc(Cl)cc3)C2=O)cc1 -2%
CCn1c(SCC(=O)Nc2ccc3c(c2)OCCO3)nc2c(c1=O)SC(C)C2 (stereo not given) -4%
CS(=O)(=O)NCc1ccc(C(=O)NCc2ccccc2)cc1 1%
CCCC(=O)Nc1nnc(CC(=O)OCC)s1 -0.5%
O=C(CC1Oc2ccccc2NC1=O)NCCCN1CCN(Cc2ccccc2)CC1 (stereo not given) -1%
CCC1CCCCN1CCNS(=O)(=O)c1ccc2c(c1)CCN2C(C)=O (stereo not given) -4%
Cc1oc(-c2cccc(Cl)c2)[n+]([O-])c1C 8%
CCOC(=O)CN1C(=O)C(O)(CC(=O)c2ccccn2)c2ccccc21 (stereo not given) 4%
CCOc1ccc(S(=O)(=O)n2ccnc2)c2ccccc12 1%
Cn1c(=O)c2c(nc(N3CCCCCC3)n2CC(=O)c2ccc(Br)cc2)n(C)c1=O -1%
CCOc1ccc(OCC)c(NC(=O)C(NS(=O)(=O)c2ccc3c(c2)oc(=O)n3C)C(C)C)c1 (stereo not given) -2%
Cn1cccc1Cc1nnc(SCC(=O)NCc2ccc3c(c2)OCO3)n1CCc1ccccc1 -4%
Cn1c(=O)[nH]c(=O)c2c1nc(CN(Cc1ccccc1)Cc1ccccc1)n2CCN1CCOCC1 -6%
C=CCn1c(=N)n(CC(O)COc2ccc(OC)cc2)c2ccccc21 (stereo not given) 0%
CCOc1cc(C(=O)Nc2ncccn2)cc(OCC)c1OCC 11.5%
Cc1nnc(C)n1/N=C/c1ccc(C(C)C)cc1 -4%
N#CCCN1CCN(S(=O)(=O)c2ccc(S(=O)(=O)NC3CC3)cc2)CC1 1%
Cc1nnc(NC(=O)CCC(=O)N2CCC(C)CC2)s1 -0.5%
O=C(CCn1c(=S)[nH]c2ccccc2c1=O)NCCCN1CCCC1=O 5%
CC(=O)c1c(N)n(C)c(=O)n(C)c1=O 9%
CCCn1nnc2sc3c(c2c1=O)CCC(C)C3 (stereo not given) 4%
CC1CCCN(C(=O)c2ccc3c(c2)C(=O)N(CCC2=CCCCC2)C3=O)C1 (stereo not given) 0%
CCCCC(=O)N(c1ccc(OC)cc1)C1C=CS(=O)(=O)C1 (stereo not given) -1%
CCCCn1c(=S)[nH]c2ncccc2c1=O 1%
O=S1(=O)CC(NCc2ccccc2)C(Nc2ccc(Cl)cc2)C1 (stereo not given) -8%
CCCCCCn1c(CN2CCCCC2)nc2c1c(=O)n(C)c(=O)n2C -6%
COc1ccccc1C(=O)N1CCN=C1SCc1cccnc1 2%
Cc1ccc(S(=O)(=O)N2C3C=CC(C3)C2C(=O)O)cc1 (stereo not given) 5%
COc1cccc(N(C(=O)c2ccn[nH]2)C2(C(=O)Nc3c(C)cccc3C)CCCCC2)c1 3%
CCOC(=O)C1CCN(C(=O)C2CCN(S(=O)(=O)N3CCCC3)CC2)CC1 6%
COc1ccc(-c2nc(CS(=O)CC(=O)NCc3cccnc3)c(C)o2)cc1OC (stereo not given) 3%
Cc1noc(C)c1S(=O)(=O)N1CCCC(C(=O)Nc2nccs2)C1 (stereo not given) 0%
CCN(CC)S(=O)(=O)N1CCC(C(=O)NC(C)CCc2ccccc2)CC1 (stereo not given) 3%
COc1cccc(-n2c(Cc3cc(=O)[nH]c(=O)[nH]3)nnc2SCC(=O)Nc2ccccc2)c1 5%
Cc1cccc(N2C(=O)SC(N(CC(=O)O)c3cccc(C)c3)C2=O)c1 (stereo not given) 7%
CCN(Cc1ccccc1)C(=O)CSc1nc(C)cc2c1C(=O)OC2 -9%
CCOc1ccc(CNC(=O)C2CCC(=O)N2C2CCCC2)cc1OC (stereo not given) -7%
O=C(CN1CCN(S(=O)(=O)c2ccc(F)cc2)CC1)Nc1ccccc1F -1%
COc1ccc(OC)c(N=Cc2c(O)[nH]c3ccccc23)c1 8%
O=C1c2cccnc2C(=O)N1Cc1cccs1 0%
COc1ccccc1CNC(=O)CCn1c(=O)sc2ccccc21 5%
CSCCC(NC(=O)C1CCC(C)CC1)C(=O)NCc1ccco1 (stereo not given) 3%
CC(=O)c1c(C)c[nH]c1C 3%
CCOC(=O)c1cnc(-n2nc(C)cc2C)nc1Nc1cccc(C(C)=O)c1 0%
CCOc1cc(/C=N/n2cnnc2)c(Br)cc1O 9%
CC1CN(C(=O)c2ccc3c(c2)OCO3)OC(c2ccccc2)O1 (stereo not given) 4%
CCOC(=O)N1CCN(C(=O)c2n[nH]c(=O)c3ccccc23)CC1 -9%
CCOC(=O)N1CCN(S(=O)(=O)c2cc3c(cc2C)NC(=O)CO3)CC1 -8%
Cc1oc(-c2ccccc2F)nc1CS(=O)(=O)CC(=O)NCCCN(C)C1CCCCC1 -7%
O=C(NCc1cccnc1)c1ccc(CS(=O)(=O)c2ccc(Br)cc2)o1 3%
CCOC(=O)c1ccc(-n2c(C)nc3c(cnn3-c3ccccc3C)c2=O)cc1 -2.3%
CCOc1cc2[nH]c(=O)n(CCC(=O)NCc3ccc(OC)cc3)c(=O)c2cc1OCC 1%
COc1ccccc1NC(=O)CN1CCN(S(=O)(=O)c2ccc(Br)cc2)CC1 1%
O=C(O)CCC(=O)Nc1ccc(N2CCOCC2)cc1 2%
S=C1SCN(CCN2CCOCC2)CN1Cc1ccccc1 -3%
Cc1ccc(S(=O)(=O)NCCN2CCOCC2)cc1C -2%
CN1CCCc2cc(C#N)c(=O)[nH]c21 -3%
CCN1CCN(c2ncnc3c2oc2nc(C)c4c(c23)CC(C)(C)OC4)CC1 9%
CCOc1ccc(NC(=O)CC2NCCNC2=O)cc1 (stereo not given) 0.7%
O=C(CN1CCOCC1)N1CCCc2c1c(=O)oc1ccc(OCc3ccccc3)cc21 -5%
Cc1ccc2nc3n(c(=O)c2c1)CCC3 5%
